According to the supplement of paper PMC9023506:
Where a name gives a salt, the structure may show the parent alone.

Tested on: Danio rerio larvae (5 dpf)
Experiment: optomotor response to blue moving lines, difference vs DMSO (percentage points (treated minus DMSO)); higher = more of the behaviour than the DMSO vehicle control
Settings: 10 µM; exposure time: 3 h pre-incubation + 3 h imaging
Protocol: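 5-dpf wild-type zebrafish larvae were imaged in 96-well plates. They were treated with 190 Tocris FDA-approved drugs at 10 µM (1 µl/ml DMSO) for 3 h before and 3 h during imaging at 28.5 °C, 48 larvae per drug. Automated image analysis gave % time moving and optomotor responses. Values are drug group mean minus DMSO vehicle mean (n=844), in percentage points, for 10 behaviours.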

Compared with `COc1ccc(-c2ccc3cc(C(=O)O)ccc3c2)cc1C12CC3CC(CC(C3)C1)C2` [Adapalene], `C=CC(=O)N1CCC[C@@H](n2nc(-c3ccc(Oc4ccccc4)cc3)c3c(N)ncnc32)C1` [Ibrutinib] is higher in “optomotor response to blue moving lines” value: -1.19 for the first, 6.42 for the second.

First: CO[C@H]1/C=C/O[C@@]2(C)Oc3c(C)c(O)c4c(O)c(c5c(nc6cc(C)ccn65)c4c3C2=O)NC(=O)/C(C)=C\C=C\[C@H](C)[C@H](O)[C@@H](C)[C@@H](O)[C@@H](C)[C@H](OC(C)=O)[C@@H]1C [Rifaximin]
Second: COc1ccc([C@@H]2Sc3ccccc3N(CCN(C)C)C(=O)[C@@H]2OC(C)=O)cc1 [Diltiazem hydrochloride]
The “optomotor response to blue moving lines” value of the first is higher: 9.62 for the first, -5.83 for the second.

Compared with `CN(C)CC/C=C1/c2ccccc2COc2ccc(CC(=O)O)cc21` [Olopatadine hydrochloride], `CCN(Cc1ccncc1)C(=O)C(CO)c1ccccc1` (stereo not given) [Tropicamide] is higher in “optomotor response to blue moving lines” value: -0.0571 for the first, 0.00192 for the second.

Compared with `O=c1[nH]c(=O)n([C@H]2C[C@H](O)[C@@H](CO)O2)cc1C(F)(F)F` [Trifluorothymidine], `Cc1cn([C@H]2C=C[C@@H](CO)O2)c(=O)[nH]c1=O` [Stavudine] is higher in “optomotor response to blue moving lines” value: 6.73 for the first, 10 for the second.

Going from `COCCCOc1cc(C[C@@H](C[C@H](N)[C@@H](O)C[C@H](C(=O)NCC(C)(C)C(N)=O)C(C)C)C(C)C)ccc1OC` [Aliskiren hemifumarate] to `CCOc1ccccc1OCCN[C@H](C)Cc1ccc(OC)c(S(N)(=O)=O)c1` [Tamsulosin hydrochloride], the “optomotor response to blue moving lines” value rises from -5.15 to 2.91.

Going from `CCCc1nn(C)c2c(=O)[nH]c(-c3cc(S(=O)(=O)N4CCN(C)CC4)ccc3OCC)nc12` [Sildenafil citrate] to `CCc1c2c(nc3ccc(OC(=O)N4CCC(N5CCCCC5)CC4)cc13)-c1cc3c(c(=O)n1C2)COC(=O)[C@]3(O)CC`, the “optomotor response to blue moving lines” value falls from 8.78 to 1.97.

Compared with `N#Cc1ccc(C(c2ccc(C#N)cc2)n2cncn2)cc1` [Letrozole], `Cc1ccc(-c2cc(C(F)(F)F)nn2-c2ccc(S(N)(=O)=O)cc2)cc1` [Celecoxib] is lower in “optomotor response to blue moving lines” value: 2.11 for the first, -3.07 for the second.

Going from `COc1ccc(Cl)cc1C(=O)NCCc1ccc(S(=O)(=O)NC(=O)NC2CCCCC2)cc1` [Glibenclamide] to `CN(CCOc1ccc(NS(C)(=O)=O)cc1)CCc1ccc(NS(C)(=O)=O)cc1` [Dofetilide], the “optomotor response to blue moving lines” value falls from 1.29 to -7.25.

Compared with `CCC(C)(C)C(=O)O[C@H]1C[C@@H](C)C=C2C=C[C@H](C)[C@H](CC[C@@H]3C[C@@H](O)CC(=O)O3)[C@H]21` [Simvastatin], `C[C@H]1C[C@@H]2[C@H]([C@@H](O)C[C@@]3(C)[C@H]2CC[C@]3(O)C(=O)CO)[C@@]2(C)C=CC(=O)C=C12` [Methylprednisolone] is higher in “optomotor response to blue moving lines” value: -4.79 for the first, 10.6 for the second.

Going from `CC(=O)Oc1cc2c(s1)CCN(C(C(=O)C1CC1)c1ccccc1F)C2` (stereo not given) [Prasugrel] to `CCOC(=O)[C@H](CCc1ccccc1)N[C@H]1CCc2ccccc2N(CC(=O)O)C1=O` [Benazepril hydrochloride], the “optomotor response to blue moving lines” value rises from 3.83 to 5.7.

Going from `CCCCCOC(=O)Nc1nc(=O)n([C@@H]2O[C@H](C)[C@@H](O)[C@H]2O)cc1F` [Capecitabine] to `Nc1nc(F)nc2c1ncn2[C@@H]1O[C@H](CO)[C@@H](O)[C@@H]1O` [Fludarabine], the “optomotor response to blue moving lines” value falls from 16.5 to -12.

Going from `CCOc1nc2cccc(C(=O)O)c2n1Cc1ccc(-c2ccccc2-c2nnn[nH]2)cc1` [Candesartan] to `COc1ccccc1Oc1c(NS(=O)(=O)c2ccc(C(C)(C)C)cc2)nc(-c2ncccn2)nc1OCCO` [Bosentan], the “optomotor response to blue moving lines” value falls from 9.66 to -2.84.

First: CC(=O)NC[C@H]1CN(c2ccc(N3CCOCC3)c(F)c2)C(=O)O1 [Linezolid]
Second: O=C1CCc2ccc(OCCCCN3CCN(c4cccc(Cl)c4Cl)CC3)cc2N1 [Aripiprazole]
The “optomotor response to blue moving lines” value of the first is lower: -4.03 for the first, -0.0385 for the second.

First: CCc1ccc(CCOc2ccc(CC3SC(=O)NC3=O)cc2)nc1 (stereo not given) [Pioglitazone hydrochloride]
Second: CNCc1ccc(-c2[nH]c3cc(F)cc4c3c2CCNC4=O)cc1 [Rucaparib camsylate]
The “optomotor response to blue moving lines” value of the first is lower: -1.78 for the first, 10.7 for the second.

Compared with `OCCOCCN1CCN(C2=Nc3ccccc3Sc3ccccc32)CC1` [Quetiapine hemifumarate], `CC(C)N(CCCCOCC(=O)NS(C)(=O)=O)c1cnc(-c2ccccc2)c(-c2ccccc2)n1` [Selexipag] is lower in “optomotor response to blue moving lines” value: 19.9 for the first, -1.72 for the second.

Going from `CCOC(=O)C1=C(C)NC(C)=C(C(=O)OC)C1c1cccc(Cl)c1Cl` (stereo not given) [Felodipine] to `NS(=O)(=O)c1cc(C(=O)O)c(NCc2ccco2)cc1Cl` [Furosemide], the “optomotor response to blue moving lines” value rises from -5.26 to 6.22.

Compared with `Cc1ccc(NC(=O)c2ccc(CN3CCN(C)CC3)cc2)cc1Nc1nccc(-c2cccnc2)n1` [Imatinib mesylate], `O=C(Nc1c(Cl)cncc1Cl)c1ccc(OC(F)F)c(OCC2CC2)c1` [Roflumilast] is lower in “optomotor response to blue moving lines” value: -0.219 for the first, -1.76 for the second.

Compared with `C[C@H]1O[C@H](O[C@H]2[C@H](O)[C@@H](O)[C@@H](O[C@H]3[C@H](O)[C@@H](O)C(O)O[C@@H]3CO)O[C@@H]2CO)[C@H](O)[C@@H](O)[C@@H]1N[C@H]1C=C(CO)[C@@H](O)[C@H](O)[C@H]1O` (stereo not given in full) [Acarbose], `Nc1ccn([C@@H]2O[C@H](CO)[C@@H](O)C2(F)F)c(=O)n1` [Gemcitabine hydrochloride] is lower in “optomotor response to blue moving lines” value: 15.5 for the first, 3.79 for the second.

Compared with `CCN(CC)CCNC(=O)c1c(C)[nH]c(/C=C2\C(=O)Nc3ccc(F)cc32)c1C` [Sunitinib malate], `Cc1nc(-c2ccc(OCC(C)C)c(C#N)c2)sc1C(=O)O` [Febuxostat] is lower in “optomotor response to blue moving lines” value: -5.69 for the first, -7.14 for the second.

Going from `CC(C)(C)NC(=O)[C@@H]1C[C@@H]2CCCC[C@@H]2CN1C[C@@H](O)[C@H](Cc1ccccc1)NC(=O)[C@H](CC(N)=O)NC(=O)c1ccc2ccccc2n1` [Saquinavir mesylate] to `C/C(O)=C(\C#N)C(=O)Nc1ccc(C(F)(F)F)cc1` [Teriflunomide], the “optomotor response to blue moving lines” value falls from -2.78 to -8.25.
